# High-throughput results as filed in PubChem BioAssay.
# Hits are enriched below; roughly 1.7% of the tested compounds scored in any of these assays.
# CHT allo act: human CHT allosteric activation; 0.49% of 310,000 active; B-score at 10 µM; CHT-expressing cells, membrane potential dye, choline EC20; hits give high values; LV-AA mutant CHT in HEK293 cells;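 active = initial fluorescence not abnormally high and integrated response B-score, plate-corrected, over 3 SD above library mean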
# Target sequence (Q9GZV3 whole entry, looked up): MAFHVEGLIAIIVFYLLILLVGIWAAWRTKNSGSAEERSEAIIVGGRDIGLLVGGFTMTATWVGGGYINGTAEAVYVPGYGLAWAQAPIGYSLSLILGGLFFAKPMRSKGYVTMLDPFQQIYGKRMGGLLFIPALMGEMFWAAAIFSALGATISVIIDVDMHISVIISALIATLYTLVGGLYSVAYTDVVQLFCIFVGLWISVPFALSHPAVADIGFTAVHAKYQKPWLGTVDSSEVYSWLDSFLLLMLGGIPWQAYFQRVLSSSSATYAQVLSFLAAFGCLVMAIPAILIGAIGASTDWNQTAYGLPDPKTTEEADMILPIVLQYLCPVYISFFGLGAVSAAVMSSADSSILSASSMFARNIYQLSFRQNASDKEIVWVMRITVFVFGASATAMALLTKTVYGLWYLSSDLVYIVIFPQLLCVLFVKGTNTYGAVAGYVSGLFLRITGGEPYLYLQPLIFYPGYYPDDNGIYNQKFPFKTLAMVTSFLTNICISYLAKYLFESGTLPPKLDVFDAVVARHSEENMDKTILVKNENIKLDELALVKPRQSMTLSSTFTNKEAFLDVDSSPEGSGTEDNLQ
# MIN6 prolif: MIN6 beta-cell proliferation induction. MIN6 cells proliferation, ATPlite luminescence, 48 h; cells starved in 0.2% serum; 100% = growth in 10% serum. proliferation, % at 10 µM. 0.29% of 330,000 active. AID 2380;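 active = compounds whose signal lies at least 3.5 SD above the mean of all wells on their plate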;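 note: 0% = DMSO-treated cells in low-serum medium and 100% = 10% serum control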
# CHT block: inhibits the human high affinity choline transporter | CHT-expressing cells, membrane potential dye, choline response; hits give low values | 0.86% of 310,000 active | B-score at 10 µM;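 active = B-score over 3 SD under the library average, and starting fluorescence ratio not unusually high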;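 note: choline stimulus applied at its EC90 after an EC20 pre-addition; B-score computed on integrated fluorescence ratio after choline addition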
# H9c2 TAG inh: reduces triacylglycerol accumulation in H9c2 cells; 0.66% of 230,000 active; inhibition, % at 12.5 µM; Nile Red lipid (TAG) fluorescence; cells loaded with 200 µM oleic acid;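 active = pattern-corrected inhibition of lipid staining of at least 50% with the nuclear-stain viability signal not falling by more than 50%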;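 note: 0% = DMSO wells and 100% = triacsin C control wells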
# CHT block conf: confirmation of human choline transporter CHT inhibitors; shares compounds with CHT block; CHT-expressing cells, choline membrane potential dye; LV-to-AA substituted CHT, HEK293 cells; CHT activity remaining % of control (hits give low values), % at 10 µM; 70% of 2,400 active;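 active = choline transporter activity left, mean of duplicates at 10 µM, below buffer-only control mean minus 3 SD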;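 note: depolarization triggered by choline at its EC90 following an EC20 pre-addition; 0% = hemicholinium-3 full block and 100% = buffer-only control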
# HEK293 CHT ctr: counter-screen for CHT inhibitors: effect in parental HEK293 cells | AID 493222 | 4% of 2,400 active | membrane potential dye, choline response; active = decrease or increase beyond buffer ±3SD | shares compounds with CHT block | membrane potential ratio readout (active if shifted either direction beyond buffer ±3SD; no single direction) at 10 µM;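 note: parental cells lack the transporter so any hit is non-specific; ratio is peak minus trough fluorescence over baseline after EC90 choline challenge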
# * = called active by the depositor; i = inactive; nt = no result shown.
SMILES,CHT allo act,MIN6 prolif,CHT block,H9c2 TAG inh,CHT block conf,HEK293 CHT ctr
CCN(C(=O)CCN1C(=O)S/C(=C\c2ccccc2)C1=O)C1CCS(=O)(=O)C1 (centres undefined),i,-3,i,nt,nt,nt
C=CCSc1nnc(-c2ccncc2)n1-c1ccc(OCC)cc1,i,-3,-5.5*,nt,59%*,-8.4*
O=C(C[n+]1cc(Br)cc2ccccc21)c1ccc(Cl)cc1,i,-6,-6.9*,nt,32%*,i
Cc1c(NC(=O)c2cnc(Cl)c(Cl)c2)c(=O)n(-c2ccccc2)n1C,i,-2,i,nt,nt,nt
Cc1cccc2cc(CN(Cc3ccco3)C(=O)NC3CCCCC3)c(=O)[nH]c12,i,-4,i,5,nt,nt
O=C(NNC(=S)NC1CCCCC1)c1ccccc1O,i,-5,-5*,-5,53%*,i
Cc1cccc(N=Cc2cc3c(cc2[N+](=O)[O-])OCO3)c1,i,-4,i,25,nt,nt
O=C(/C=C\c1ccccc1)Oc1cccc2cccnc12,i,-4,i,1,nt,nt
C[C@H](NC(=O)N1CCn2c1nc1ccccc12)C(=O)N1CCCCC1,i,3,i,nt,nt,nt
O=C(C[n+]1cccc(Br)c1)c1cccs1,i,-2,-9.2*,nt,26%*,i
CCC(C)(C)NC(=O)C(c1ccccn1)N(C(=O)c1csnn1)c1ccc(C)cc1 (centres undefined),i,-2,-5.2*,-37,i,i
CC1CCCN(CCCNC(=O)c2ccc3c(c2)N(Cc2ccccc2F)C(=O)c2ccccc2S3(=O)=O)C1 (centres undefined),i,-8,-7.1*,nt,35%*,i
Cc1cc(NS(=O)(=O)c2ccc(NC(=O)COc3c(C)cc(Br)cc3C)cc2)no1,i,-3,-6*,nt,34%*,i
Cc1c(C)n(CCc2ccccc2)c2ncnc(NN)c12,i,-3,-6.1*,nt,61%*,i
COc1ccc(CCNC(=O)C(C)c2ccc([N+](=O)[O-])cc2)cc1 (centres undefined),i,1,-5.5*,-4,i,i
COc1ccccc1N(C)S(=O)(=O)c1ccc(C(=O)N(C)Cc2cccc(F)c2)cc1,nt,nt,nt,-23,nt,nt
COc1ccccc1-c1ccc(=O)n(CC(=O)NC2CCc3ccccc32)n1 (centres undefined),i,3,-8.4*,-23,i,i
CCOc1cc(Br)ccc1S(=O)(=O)NCc1ccccc1,i,-1,-6.3*,nt,i,i
Cc1cc2nc(C)c(Cl)c(=O)n2[nH]1,i,0,-7.4*,7,20%*,i
CCc1cccc(CC)c1NC(=O)c1cccc(NC(=O)c2ccccc2)c1,i,0,-5.6*,nt,65%*,i
CCOc1ccc(C2=Nc3ccc(Br)cc3C(c3ccc(N4CCOCC4)cc3)=NN2)cc1,i,0,i,nt,nt,nt
C[n+]1ccccc1COc1ccc(C(C)(C)C)cc1,i,0,-7.3*,nt,34%*,i
Cc1cc(-c2nc3cccnc3s2)ccc1NS(=O)(=O)c1ccc2c(c1)OCCO2,i,-1,-7.3*,-8,i,i
CCc1cc2c(COC(=O)c3cccc(S(C)(=O)=O)c3)cc(=O)oc2cc1O,i,-2,i,nt,nt,nt
CCN1CCCC1CNC(=O)c1ccc2c(c1)N(Cc1ccccc1F)C(=O)c1ccccc1S2(=O)=O (centres undefined),i,-7,-5.3*,nt,54%*,i
SMILES,CHT allo act,MIN6 prolif,CHT block,H9c2 TAG inh,CHT block conf,HEK293 CHT ctr
CSCCCNC(=O)c1ccc(OC2CCN(CCc3ccccc3)CC2)cc1,i,-2,-6*,1,51%*,4.8*
N#C/C(=N\Nc1ccc(Cl)cc1)C(N)=S,i,-4,-8.1*,-6,39%*,i
CCOc1ccc(Cl)cc1-c1cc(C(=O)NCc2cccc(C(F)(F)F)c2)[nH]n1,nt,nt,nt,-13,nt,nt
COc1cccc(CN2CC(C(=O)N(C)CC3CCOCC3)CCC2=O)c1 (centres undefined),i,-3,i,2,nt,nt
Cc1csc(NC(=O)CSc2nnc(-c3ccoc3C)n2Cc2ccco2)n1,i,-1,-5.3*,-3,i,i
CN(CCC1CCCCO1)C(=O)CCc1nnc(C2CCCCC2)o1 (centres undefined),i,-3,i,-11,nt,nt
COC(=O)CN1C(=O)COc2ccc(S(=O)(=O)NCc3ccc(Cl)cc3)cc21,i,2,-6.1*,nt,i,i
CC1=NN(c2ccccc2)C(=O)/C1=C/c1ccc(-c2ccc(C)c(C(=O)O)c2)o1,i,-1,-6.2*,nt,42%*,i
CCCCc1ccc(NC(=O)CSc2nc(=O)n(CCCN3CCOCC3)c3c2CCC3)cc1,i,-3,-7.9*,-22,21%*,i
O=C(NC1CC(=O)N(c2ccc(Cl)cc2)C1)C1CC1 (centres undefined),i,2,i,-9,nt,nt
COc1cc(Cl)c(C)cc1NC(=O)CSC1=NCCS1,nt,-3,nt,-6,nt,nt
O=[N+]([O-])c1ccc(C2=NN(c3ccccc3)C(c3ccco3)C2)cc1 (centres undefined),nt,nt,nt,-430,nt,nt
Cc1nc2c(nc1C)C(=O)c1ccccc1C2=O,nt,nt,nt,86,nt,nt
O=C(CN1C(=O)CCC1=O)Nc1nc(-c2ccccn2)cs1,i,1,i,2,nt,nt
O=C(c1nn(-c2ccccc2)c(=O)c2ccccc12)N1CCN(c2ccccn2)CC1,i,0,-6*,nt,i,i
COc1ccc(-c2nc3ccc(C(=O)NCCCN4CCOCC4)cc3nc2-c2ccc(OC)cc2)cc1,i,-4,-5.1*,nt,53%*,i
COC(=O)c1ccc(CC(=O)c2nc3ccccc3s2)cc1,i,3,i,nt,nt,nt
CCOC(=O)C1CCCN(C/C(O)=C(\C#N)c2nc(-c3ccc(Cl)cc3)cs2)C1 (centres undefined),i,-1,-5.7*,nt,i,i
CCOC(=O)c1sc(NC(=O)CSc2nc3c(c(=O)n2-c2ccc(C)cc2)SCC3)c(C(=O)OCC)c1C,i,-3,-7*,32,69%*,i
COC(=O)c1ccc(Oc2ccc(S(=O)(=O)N3CCCCC3)cc2N)cc1,i,-3,i,nt,nt,nt
COc1ccc(C(=O)c2c3ccc(C(F)(F)F)cc3[n+]([O-])n2CCCN)cc1,i,-1,-6.3*,-33,22%*,i
CC1Sc2ccc(C(=O)Nc3ccccc3OC(F)F)cc2NC1=O (centres undefined),i,-2,i,-14,nt,nt
O=C(CCl)N1N=C(c2ccco2)CC1c1ccco1 (centres undefined),i,-4,i,nt,nt,nt
O=C(NN=C1CCCCCCCCCCC1)c1cccc(S(=O)(=O)N2CCOCC2)c1,i,-1,i,nt,nt,nt
